# From PubChem BioAssay
# Several values for one entry are separate records, joined by “and”; a condition that tells them apart may be missing. Identical values can stand only once. Activity calls are given as the source filed them.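 How the source made its calls, unless noted: active means compounds whose cell count with miR-34 switched on is under 0.7 times the count with it off; inactive means the rest.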
# Experiments:
# [1] = Wnt pathway potentiators raising nuclear beta-catenin – imaging, WNT3A-conditioned medium, mouse C2C12, NPC library, primary screen (AID 1117326; in the data active means nuclear beta-catenin stimulation mostly above about 4.2%, no sharp cut-off; inactive means mostly below about 10%); conditions: stronger effect = higher value
# [2] = stimulators of insulin release from INS-1E, primary screen, cell-based, 5 mM glucose, NPC library (AID 1117329;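 active means compound raises insulin release from rat beta cells at 5 mM glucose, no numeric limit stated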); conditions: rat INS-1E insulin secretion, at 10 µM, stronger effect = higher value
# [3] = growth inhibition of GSK3B-pretreated HCT116 cells – cell-based, CellTiter-Glo, 0.2 to 20 µM (AID 1117336;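 active means compounds lowering colon cancer cell viability after pretreatment blocking the GSK3B kinase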); conditions: HCT116 viability after GSK3B inhibitor, at 20 µM, stronger effect = higher value
# [4] = inhibition of endothelial tube formation, primary screen, imaging, VEGF stimulated, CD31 staining, tube area, NPC library (AID 1117340;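 active means compound that reduces growth-factor-driven endothelial tube area in a mixed cell culture, no cutoff stated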); conditions: VEGF-stimulated ADSC/ECFC co-culture, at 10 µM, stronger effect = higher value
# [5] = GLP1 release stimulators, primary, NCI-H716, NPC library (AID 1117341;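 active means compound raises GLP1 secretion from the human gut endocrine cells, with no numeric limit stated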); conditions: NCI-H716 cells, at 10 µM, stronger effect = higher value
# [6] = HCT116 colon cancer cell growth inhibition, primary screen, CellTiter-Glo luminescence, NPC library (AID 1117342;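 active means compounds that lower survival of HCT116 colon cancer cells in the luminescence readout, no numeric limit stated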); conditions: at 20 µM (top of the series)
# [7] = reduced SW480 viability measured with CellTiter-Glo, NPC library, primary (AID 1117343;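 active means compounds that lower viability of the colon cancer cells in the luminescence readout, with no numeric limit stated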); conditions: CellTiter-Glo luminescence; at 20 µM (top of the series) unless noted
# [8] = NPC library primary testing for decreased DLD-1 cell viability via CellTiter-Glo (AID 1117346;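 active means compounds that lower survival of DLD-1 colon cancer cells in the luminescence readout, no cutoff given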); conditions: DLD-1 viability, CellTiter-Glo luminescence; at 20 µM (top of the series)
# [9] = EMT-state selective cytotoxicity in co-culture – imaging, PC-3E GFP, TEM4-18 mCherry, primary screen (AID 1345086;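 active means compounds killing one labelled cell type while sparing the other, by normalised counts and ratio limits, not self-fluorescent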;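 on all read-outs here: cells exposed to compound for 72 h before imaging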;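 on red/green cell ratio (normalised): normalised mesenchymal count divided by normalised epithelial count so high means epithelial killing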); conditions: PC-3E GFP / TEM4-18 mCherry co-culture, imaging cell counts, at 1 µM; for red/green cell ratio (normalised): actives lie on both sides, counts scaled to control wells, 1 = unselective
# [10] = compounds altering viability of human ES cells (AID 493140; call rule not given here;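 further: cells exposed to compounds for four days before counting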); conditions: human embryonic stem cell survival screen; stronger effect = higher value
# [11] = P. berghei load reduction in hepatocytes – cell-based, HepG2, luciferase luminescence, HepG2 viability, primary screen (AID 624349; in the data active means parasite load remaining mostly below about 12%, no sharp cut-off; inactive means mostly above about 10%;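 further: 100% = mean of DMSO negative control wells on the same plate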); conditions: P. berghei liver stage in HepG2, luciferase luminescence, concentration not given here; parasite load remaining: stronger effect = lower value; viability: measured here: HepG2 viability without parasites
# [12] = viability loss with induced miR-34 in A549 – imaging, A549 dox-inducible miR-34, nuclei and caspase counts, primary screen (AID 1347080); conditions: A549 miR-34 inducible, Hoechst nuclei count, 48 h
# [13] = MELAS cybrid and Rieske KO viability enhancers – cell-based, MELAS cybrids, Rieske KO mouse fibroblasts, CellTiter-Glo, primary screen (AID 1508586;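 active means mean z-score across replicates of 1.96 or higher in either the MELAS or the Rieske mutant cell line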;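 further: z relative to plate mean and SD of compound and empty wells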); conditions: low glucose
# [14] = biological target: NAD(+) hydrolase SARM1 (Homo sapiens) (UniProt Q6SZW1); test: blocking NAD cleavage by SARM1 SAM-TIR – cell lysate, NAD-Glo luminescence (AID 1508614;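 active means compound whose remaining NAD level is above about 45 nM, limit read from the data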); conditions: SAM-TIR HEK293T lysate NADase, at 1 µM, stronger effect = higher value
# Sequence of NAD(+) hydrolase SARM1 (Homo sapiens) (Q6SZW1 whole entry, looked up): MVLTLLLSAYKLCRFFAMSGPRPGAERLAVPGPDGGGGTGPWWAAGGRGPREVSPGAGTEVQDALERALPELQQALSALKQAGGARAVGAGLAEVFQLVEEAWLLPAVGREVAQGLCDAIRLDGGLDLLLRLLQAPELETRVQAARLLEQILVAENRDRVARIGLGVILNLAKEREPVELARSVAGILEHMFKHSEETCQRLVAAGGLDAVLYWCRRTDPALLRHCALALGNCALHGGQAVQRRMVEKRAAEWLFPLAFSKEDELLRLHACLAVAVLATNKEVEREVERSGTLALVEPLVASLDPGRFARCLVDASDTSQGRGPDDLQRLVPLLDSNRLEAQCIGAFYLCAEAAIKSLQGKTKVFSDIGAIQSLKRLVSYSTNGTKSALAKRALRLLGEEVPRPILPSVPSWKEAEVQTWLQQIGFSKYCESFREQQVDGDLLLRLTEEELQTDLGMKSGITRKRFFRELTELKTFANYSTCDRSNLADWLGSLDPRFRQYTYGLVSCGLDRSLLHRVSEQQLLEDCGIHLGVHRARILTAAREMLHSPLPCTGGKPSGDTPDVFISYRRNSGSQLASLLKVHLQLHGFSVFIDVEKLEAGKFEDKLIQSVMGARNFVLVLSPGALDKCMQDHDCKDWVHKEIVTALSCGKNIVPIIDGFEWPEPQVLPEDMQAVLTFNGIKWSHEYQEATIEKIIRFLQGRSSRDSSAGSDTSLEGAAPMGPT
# [15] = growth inhibition, single agent or in combination, cell-based, chromothripsis tumors, cisplatin or BGB combos (AID 1671449; in the data active means inhibition above about 80%;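 further: cells exposed for 96 hours; 0% = vehicle DMSO and 100% = killing by high DMSO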); conditions: LFS_MB_P medulloblastoma cells
# [16] = growth inhibition, single agent and combos, cell-based, chromothripsis tumors, cisplatin or BGB combos (AID 1671450; in the data active means inhibition above about 80%;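 further: cells exposed to compound for four days; 0% = vehicle DMSO and 100% = cell killing by high DMSO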); conditions: HDN33 neuroblastoma cells, stronger effect = higher value
# [17] = growth inhibition, single agents and combos, ICB984, cell-based, cisplatin or BGB combos, synergistic combos for chromothripsis tumors (AID 1671451; call rule not given here;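 further: cells exposed for 96 hours before readout; 0% = vehicle DMSO and 100% = killing by high DMSO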); conditions: ICB984 medulloblastoma cells, drug combinations, stronger effect = higher value
# [18] = growth inhibition, single agents and combos, HTB85, cell-based, BGB or cisplatin IC20 combos, synergistic combos for chromothripsis tumors (AID 1671453; in the data active means inhibition above about 80%;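 further: cells exposed for 96 hours before readout; 0% = vehicle DMSO and 100% = high DMSO killing control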); conditions: HTB85 osteosarcoma cells, drug combinations, stronger effect = higher value
# [19] = growth inhibition, MDA-MB-436, cell-based, BGB or cisplatin combos, synergistic combos for chromothripsis tumors (AID 1671458; call rule not given here;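 further: cells exposed for 96 hours; 0% = vehicle DMSO and 100% = killing by high DMSO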); conditions: MDA-MB-436 breast carcinoma growth inhibition, drug combinations, stronger effect = higher value
# [20] = measured here: epithelial PC-3E GFP cell survival
# [21] = measured here: mesenchymal TEM4-18 mCherry cell survival
# [22] = stronger effect = lower value, cell number ratio, induced over uninduced
# [23] = measured here: relative caspase fold change +Dox/-Dox
# [24] = measured here: total cells with miR-34 induction, stronger effect = lower value
# [25] = measured here: total cells without miR-34 induction
# [26] = MELAS cybrid survival, CellTiter-Glo 48 h, stronger effect = higher value
# [27] = Rieske KO mouse fibroblast survival, CellTiter-Glo 72 h
smiles,measurement,setting,value
C[C@H]1[C@H](NC(=O)/C(=N/OC(C)(C)C(=O)O)c2csc(N)n2)C(=O)N1S(=O)(=O)O (stereo in doubt),nuclear beta-catenin stimulation,[1]; at 10 µM,5% (inactive)
same,nuclear beta-catenin stimulation,"[1]; stimulation, at 2 µM",-0.4%
same,insulin secretion stimulation,[2],0.1% (inactive)
same,viability decrease,[3],-16.4% (inactive)
same,tube area decrease,[4],11.9% (inactive)
same,GLP1 secretion stimulation,[5],-1.9% (inactive)
same,inhibition of viability,[6],0.97% (inactive)
same,viability decrease (inhibition),[7],25.1% (inactive)
same,viability decrease (inhibition),[8],-11.3% (inactive)
same,red/green cell ratio (normalised),[9],1.32 (inactive)
same,normalised cell number,[9]; [20],0.82
same,normalised cell number,[9]; [21],1.08
OC(CCN1CCCCC1)(c1ccccc1)C1CC2C=CC1C2 (stereo not given),survival,[10],9.67 (inactive)
same,parasite load remaining,[11],61.4% (inactive) and 36.1% (inactive)
same,viability,[11],78.3% and 106%
same,nuclear beta-catenin stimulation,[1]; at 10 µM,0.3% (inactive)
same,nuclear beta-catenin stimulation,"[1]; stimulation, at 2 µM",-0.7%
same,insulin secretion stimulation,[2],4.5% (inactive)
same,viability decrease,[3],-65.7% (inactive)
same,tube area decrease,[4],1.4% (inactive)
same,GLP1 secretion stimulation,[5],-4% (inactive)
same,inhibition of viability,[6],36.4% (inactive)
same,viability decrease (inhibition),[7],39.6% (inactive)
same,viability decrease (inhibition),[8],2.7% (inactive)
same,red/green cell ratio (normalised),[9],0.98 (inactive)
same,normalised cell number,[9]; [20],0.85
same,normalised cell number,[9]; [21],0.83
same,fold change,[12]; [22],1.01 (inactive) and 0.963 (inactive) and 0.83 (inactive)
same,fold change,[12]; [23],1.73 and 0.774 and 4.12
same,cell count,[12]; [24],10100 and 7400 and 10600
same,cell count,[12]; [25],9960 and 7680 and 12700
same,z-score,[13]; [26],-0.399 (inactive)
same,z-score,[13]; [27],0.122
same,remaining NAD,[14],10 nM (inactive)
C#CCN(C)CCCOc1ccc(Cl)cc1Cl,survival,[10],8.67 (inactive)
same,parasite load remaining,[11],88.7% (inactive) and 89.7% (inactive)
same,viability,[11],100% and 71.8%
same,nuclear beta-catenin stimulation,[1]; at 10 µM,0.3% (inactive)
same,nuclear beta-catenin stimulation,"[1]; stimulation, at 2 µM",-0.5%
same,insulin secretion stimulation,[2],-2.3% (inactive)
same,viability decrease,[3],-91.8% (inactive)
same,tube area decrease,[4],22.3% (inactive)
same,GLP1 secretion stimulation,[5],-0.5% (inactive)
same,inhibition of viability,[6],2.63% (inactive)
same,viability decrease (inhibition),[7],48.3% (inactive)
same,viability decrease (inhibition),[8],13.7% (inactive)
same,red/green cell ratio (normalised),[9],1 (inactive)
same,normalised cell number,[9]; [20],1.14
same,normalised cell number,[9]; [21],1.14
same,fold change,[12]; [22],1.02 (inactive) and 0.917 (inactive) and 0.833 (inactive)
same,fold change,[12]; [23],0.924 and 0.754 and 1.44
same,cell count,[12]; [24],9600 and 8700 and 8160
same,cell count,[12]; [25],9370 and 9480 and 9800
same,z-score,[13]; [26],0.667 (inactive)
same,z-score,[13]; [27],0.294
same,remaining NAD,[14],10 nM (inactive)
CN1CCN(c2c(F)cc3c(=O)c(C(=O)O)cn(CCF)c3c2F)CC1,parasite load remaining,[11],13% (inactive)
same,viability,[11],62.5%
same,nuclear beta-catenin stimulation,[1]; at 10 µM,0.3% (inactive)
same,nuclear beta-catenin stimulation,"[1]; stimulation, at 2 µM",0.9%
same,insulin secretion stimulation,[2],-1% (inactive)
same,viability decrease,[3],-13.8% (inactive)
same,tube area decrease,[4],12.8% (inactive)
same,GLP1 secretion stimulation,[5],7.1% (inactive)
same,inhibition of viability,[6],4.1% (inactive)
same,viability decrease (inhibition),[7],4.9% (inactive)
same,viability decrease (inhibition),[8],-10.7% (inactive)
same,red/green cell ratio (normalised),[9],1.08 (inactive)
same,normalised cell number,[9]; [20],1.16
same,normalised cell number,[9]; [21],1.24
same,fold change,[12]; [22],0.864 (inactive)
same,fold change,[12]; [23],1.53
same,cell count,[12]; [24],9860
same,cell count,[12]; [25],11400
same,z-score,[13]; [26],-0.514 (inactive) and -0.443 (inactive)
same,z-score,[13]; [27],-0.857 and -0.453
same,inhibition,"[15]; at 0.5 µM, stronger effect = higher value",2.95% (inactive)
same,inhibition,"[15]; measured here: combination with BGB IC20, at 0.005 µM",20.9%
same,inhibition,"[15]; measured here: combination with BGB IC40, at 0.005 µM",16.6%
same,inhibition,"[15]; measured here: combination with BGB IC40, at 0.05 µM",22.7%
same,inhibition,"[15]; measured here: combination with cisplatin, at 0.5 µM, stronger effect = higher value",-9.55%
same,inhibition,"[15]; measured here: combination with cisplatin, at 5 µM, stronger effect = higher value",1.02%
same,inhibition,"[16]; BGB combo, at 5 µM",17.4%
same,inhibition,[16]; at 0.5 µM,15.1% (inactive)
same,inhibition,"[16]; cisplatin combo, at 5 µM",34.1%
same,inhibition,"[16]; measured here: with BGB IC20 combination, at 0.5 µM",12.4%
same,inhibition,"[16]; measured here: with cisplatin IC20 combination, at 0.5 µM",22.9%
same,inhibition,"[16]; single agent, at 5 µM",6.61%
same,inhibition,"[17]; BGB IC20 combo, at 0.005 µM",3.45%
same,inhibition,"[17]; BGB IC40 combo, at 0.005 µM",12%
same,inhibition,"[17]; BGB IC40 combo, at 0.05 µM",3.66%
same,inhibition,[17]; at 0.5 µM,-15.4% (inactive)
same,inhibition,"[17]; cisplatin combo, at 0.05 µM",0.969%
same,inhibition,"[17]; cisplatin combo, at 0.5 µM",-17.2%
same,inhibition,"[17]; cisplatin combo, at 5 µM",-29.4%
same,inhibition,"[17]; measured here: 5 uM single agent, at 5 µM",-20.3%
same,inhibition,[18]; at 0.5 µM,2.85% (inactive)
same,inhibition,"[18]; measured here: with BGB IC20, at 0.5 µM",3.83%
same,inhibition,"[18]; measured here: with BGB IC20, at 5 µM",4.56%
same,inhibition,"[18]; measured here: with cisplatin IC20, at 0.5 µM",-12%
same,inhibition,"[18]; measured here: with cisplatin IC20, at 5 µM",-2.52%
same,inhibition,"[18]; single agent, at 5 µM",7.25%
same,inhibition,[19]; at 0.5 µM,2.48% (inactive)
same,inhibition,"[19]; measured here: BGB combination, at 0.5 µM",6.04%
same,inhibition,"[19]; measured here: BGB combination, at 5 µM",-1.46%
same,inhibition,"[19]; measured here: cisplatin combination, at 0.5 µM",-0.921%
same,inhibition,"[19]; measured here: cisplatin combination, at 5 µM",-0.504%
CCCN(CCC)CCc1cccc2c1CC(=O)N2,parasite load remaining,[11],55.3% (inactive)
same,viability,[11],102%
same,nuclear beta-catenin stimulation,[1]; at 10 µM,2.8% (inactive)
same,nuclear beta-catenin stimulation,"[1]; stimulation, at 2 µM",1.5%
same,insulin secretion stimulation,[2],2.8% (inactive)
same,viability decrease,[3],8% (inactive)
same,tube area decrease,[4],-10% (inactive)
same,GLP1 secretion stimulation,[5],3.9% (inactive)
same,inhibition of viability,[6],21.3% (inactive)
same,viability decrease (inhibition),[7],29.8% (inactive)
same,viability decrease (inhibition),[8],26.9% (inactive)
same,red/green cell ratio (normalised),[9],1.06 (inactive)
same,normalised cell number,[9]; [20],0.99
same,normalised cell number,[9]; [21],1.05
same,fold change,[12]; [22],0.948 (inactive) and 0.94 (inactive) and 0.88 (inactive)
same,fold change,[12]; [23],1.29 and 1.47 and 5.03
same,cell count,[12]; [24],9580 and 9680 and 11700
same,cell count,[12]; [25],10100 and 10300 and 13300
same,z-score,[13]; [26],0.118 (inactive) and -0.361 (inactive)
same,z-score,[13]; [27],0.253 and -0.254
same,remaining NAD,[14],10 nM (inactive)
Cc1cc(=O)oc2cc(O)ccc12,survival,[10],5.33 (inactive)
same,parasite load remaining,[11],118% (inactive)
same,viability,[11],98.7%
same,nuclear beta-catenin stimulation,[1]; at 10 µM,-0.6% (inactive)
same,nuclear beta-catenin stimulation,"[1]; stimulation, at 2 µM",-0.4%
same,insulin secretion stimulation,[2],-1.7% (inactive)
same,viability decrease,[3],-10.2% (inactive)
same,tube area decrease,[4],-7.2% (inactive)
same,GLP1 secretion stimulation,[5],3.1% (inactive)
same,inhibition of viability,[6],13.6% (inactive)
same,viability decrease (inhibition),[7],12.3% (inactive)
same,viability decrease (inhibition),[8],-2.45% (inactive)
same,red/green cell ratio (normalised),[9],0.94 (inactive)
same,normalised cell number,[9]; [20],1.05
same,normalised cell number,[9]; [21],0.99
same,fold change,[12]; [22],0.873 (inactive) and 0.847 (inactive) and 0.939 (inactive)
same,fold change,[12]; [23],1.07 and 1.58 and 0.709
same,cell count,[12]; [24],8530 and 9030 and 8940
same,cell count,[12]; [25],9770 and 10700 and 9520
same,z-score,[13]; [26],-0.289 (inactive) and 0.464 (inactive)
same,z-score,[13]; [27],0.286 and 0.338
same,remaining NAD,[14],10 nM (inactive)
